A number with no mark means an inactive call. For some assays here: Entries with a potency or affinity are not part of this list. Active and inactive are the calls of the source. Unless noted, the rule behind the calls is not given here.
Legend:
[1] = antimalarial activity against Dd2 strain (AID 2302;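 active = growth inhibition above 50% at the single 2 µM test dose, taken to imply half-maximal potency below 2 µM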;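 note: 0% = DMSO untreated growth and 100% = chloroquine plus artemisinin killed control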); details: P. falciparum Dd2 in RBCs, LDH growth readout, 72 h; at 2 µM; stronger effect = higher value
[2] = HepG2 cytotoxicity, primary screen, cytotoxicity control for P. falciparum antimalarial project, cell-based, ATP luminescence (AID 2303;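 active = inhibition above 50%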;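 note: 0% = DMSO wells and 100% = digitonin-killed cells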); details: HepG2 viability, 24-48 h, at 10 µM, stronger effect = higher value
[3] = target: L-lactate dehydrogenase (Plasmodium falciparum (isolate CDC / Honduras)) (UniProt Q27743); test: PfLDH activity inhibition – cell lysate, 3D7 strain, counter-screen for P. falciparum growth inhibition project (AID 2304);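 note: 0% = vehicle and 100% = reference inhibitor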; details: P. falciparum 3D7 crude extract, LDH APAD/NBT absorbance; at 2 µM; stronger effect = higher value
L-lactate dehydrogenase (Plasmodium falciparum (isolate CDC / Honduras)), sequence (Q27743 whole entry, looked up): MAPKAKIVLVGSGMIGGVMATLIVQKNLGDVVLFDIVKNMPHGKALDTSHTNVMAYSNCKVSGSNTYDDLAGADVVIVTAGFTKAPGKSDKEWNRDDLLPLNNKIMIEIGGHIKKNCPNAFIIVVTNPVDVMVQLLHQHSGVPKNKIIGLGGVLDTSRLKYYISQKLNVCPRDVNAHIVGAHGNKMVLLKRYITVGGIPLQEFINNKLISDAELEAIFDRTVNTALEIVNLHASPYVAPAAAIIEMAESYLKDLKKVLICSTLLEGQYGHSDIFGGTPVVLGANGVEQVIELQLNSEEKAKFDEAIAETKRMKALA

[4] = inhibition of 3D7 malaria parasite growth – strain 3D7 (AID 2306);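 note: 0% = DMSO wells and 100% = chloroquine plus artemisinin control wells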; details: P. falciparum 3D7 erythrocytic growth, LDH absorbance, 72 h; at 2 µM; stronger effect = higher value
[5] = target: Calcium-dependent protein kinase 1 (Plasmodium falciparum (isolate 3D7)) (UniProt P62344); test: PfCDPK1 kinase inhibitors, biochemical, TCAMS library (AID 1159585; cut-off not given, nearly all actives have IC50 up to about 0.98 µM;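 note: inhibitors leave more ATP so luminescence rises with inhibition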); details: recombinant PfCDPK1, Kinase-Glo ATP depletion luminescence
Calcium-dependent protein kinase 1 (Plasmodium falciparum (isolate 3D7)), sequence (P62344 whole entry, looked up): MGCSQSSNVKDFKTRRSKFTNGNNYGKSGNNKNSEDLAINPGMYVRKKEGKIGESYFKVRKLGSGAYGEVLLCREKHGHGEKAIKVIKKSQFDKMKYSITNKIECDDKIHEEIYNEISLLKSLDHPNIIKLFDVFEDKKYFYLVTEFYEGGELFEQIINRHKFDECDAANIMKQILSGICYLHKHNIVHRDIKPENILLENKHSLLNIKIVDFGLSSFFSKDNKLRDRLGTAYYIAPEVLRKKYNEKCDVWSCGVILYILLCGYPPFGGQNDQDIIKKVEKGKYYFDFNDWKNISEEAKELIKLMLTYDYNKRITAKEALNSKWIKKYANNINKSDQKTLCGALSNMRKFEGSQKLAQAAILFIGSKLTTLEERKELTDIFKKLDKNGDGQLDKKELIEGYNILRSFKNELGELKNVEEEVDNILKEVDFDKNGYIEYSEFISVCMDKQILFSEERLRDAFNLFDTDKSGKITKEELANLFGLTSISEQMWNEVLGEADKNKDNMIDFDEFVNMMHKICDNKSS

[6] = target: Plasmodium falciparum protein kinase 6 (PK6, PF3D7_1337100) (UniProt Q8IDW1); test: PfPK6 kinase inhibitors, biochemical, TCAMS library (AID 1159586); details: recombinant PfPK6, Kinase-Glo ATP depletion luminescence
Plasmodium falciparum protein kinase 6 (PK6, PF3D7_1337100), sequence (Q8IDW1 1-305): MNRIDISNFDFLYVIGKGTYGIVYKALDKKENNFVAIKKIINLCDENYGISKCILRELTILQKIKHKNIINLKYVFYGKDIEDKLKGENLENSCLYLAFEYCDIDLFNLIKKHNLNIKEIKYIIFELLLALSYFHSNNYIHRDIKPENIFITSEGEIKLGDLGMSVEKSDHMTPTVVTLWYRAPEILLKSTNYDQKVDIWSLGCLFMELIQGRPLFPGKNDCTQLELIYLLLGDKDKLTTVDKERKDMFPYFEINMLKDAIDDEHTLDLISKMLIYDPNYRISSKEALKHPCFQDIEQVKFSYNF

[7] = target: Protein kinase 7 (PK7), Plasmodium falciparum 3D7 (PF3D7_0213400) (UniProt Q7YTF7); test: inhibition of Plasmodium PK7 catalytic activity – biochemical, TCAMS antimalarial set, Kinase-Glo luminescence (AID 1159587); details: recombinant PfPK7, Kinase-Glo ATP depletion luminescence
Protein kinase 7 (PK7), Plasmodium falciparum 3D7 (PF3D7_0213400), sequence (Q7YTF7 1-343): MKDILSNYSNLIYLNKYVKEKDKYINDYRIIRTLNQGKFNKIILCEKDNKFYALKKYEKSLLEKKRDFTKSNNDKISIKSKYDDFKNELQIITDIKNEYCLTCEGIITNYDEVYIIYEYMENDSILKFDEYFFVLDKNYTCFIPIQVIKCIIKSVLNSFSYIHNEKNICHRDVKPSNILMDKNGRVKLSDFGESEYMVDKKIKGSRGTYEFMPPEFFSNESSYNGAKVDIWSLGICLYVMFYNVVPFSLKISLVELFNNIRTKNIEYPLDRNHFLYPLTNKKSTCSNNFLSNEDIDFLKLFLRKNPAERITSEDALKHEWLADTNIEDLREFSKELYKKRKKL

[8] = target: Calcium-dependent protein kinase 4 (Plasmodium falciparum (isolate 3D7)) (UniProt Q8IBS5); test: PfCDPK4 kinase inhibitors, biochemical, TCAMS library (AID 1159588; cut-off not given, nearly all actives have IC50 up to about 0.91 µM); details: recombinant PfCDPK4, Kinase-Glo ATP depletion luminescence
Calcium-dependent protein kinase 4 (Plasmodium falciparum (isolate 3D7)), sequence (Q8IBS5 whole entry, looked up): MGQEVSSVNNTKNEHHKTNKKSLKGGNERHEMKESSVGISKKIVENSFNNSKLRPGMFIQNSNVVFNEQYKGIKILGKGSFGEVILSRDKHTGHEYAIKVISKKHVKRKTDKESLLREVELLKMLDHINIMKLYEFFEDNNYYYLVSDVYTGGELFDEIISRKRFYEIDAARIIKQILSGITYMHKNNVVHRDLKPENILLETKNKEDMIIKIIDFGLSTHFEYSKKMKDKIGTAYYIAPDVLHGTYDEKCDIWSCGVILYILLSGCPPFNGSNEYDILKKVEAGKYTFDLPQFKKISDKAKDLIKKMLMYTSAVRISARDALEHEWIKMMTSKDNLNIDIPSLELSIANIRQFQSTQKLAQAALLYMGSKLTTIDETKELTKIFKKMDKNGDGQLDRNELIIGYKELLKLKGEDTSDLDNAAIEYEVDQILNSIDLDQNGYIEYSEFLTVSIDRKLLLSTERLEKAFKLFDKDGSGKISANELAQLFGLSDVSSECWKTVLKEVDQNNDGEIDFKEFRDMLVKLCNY

| SMILES | growth inhibition [1] | inhibition [2] | inhibition [3] [%] | growth inhibition [4] | outcome [5] | outcome [6] | outcome [7] | outcome [8] |
| --- | --- | --- | --- | --- | --- | --- | --- | --- |
| Fc1cc(Cl)ccc1Nc1ccnc2cc(-c3ccc(CN4CCOCC4)o3)ccc12 | 98% (active) | 33% | 0 | 99% (active) | inactive | inactive | inactive | inactive |
| COC(=O)c1ccc(CCC(C)NCC(O)c2cccc(C(F)(F)F)c2)cc1 (stereo not given) | 99% (active) | 16% | -7 | 99% (active) | inactive | inactive | inactive | inactive |
| CCCc1cc(Cc2cnc(N)nc2N)cc(OCCCCCC(=O)O)c1OC | 2% | 8% | 4 | 95% (active) | inactive | inactive | inactive | inactive |
| Cc1ccc2sc(N3CCN(C(=O)c4ccc([N+](=O)[O-])o4)CC3)nc2c1C | 86% (active) | -7% | 5 | 90% (active) | inactive | inactive | inactive | inactive |
| O=C(/C=C/c1ccc(Cl)c(Cl)c1)NCCCCCCN1CCCN(C(=O)Nc2ccc(Cl)c(C(F)(F)F)c2)CC1 | 24% | 25% | -4 | 101% (active) | inactive | inactive | inactive | inactive |
| CCCCCCCCN1CCCN(C(=O)c2cccc(NC(=O)Nc3ccc4ccccc4c3)c2)CC1 | 39% | 39% | 1 | 97% (active) | inactive | inactive | inactive | inactive |
| COc1cccc(C(=O)Nc2ccc(-c3nc4ccccc4[nH]3)cc2)c1 | 19% | 28% | -3 | 95% (active) | inactive | inactive | inactive | inactive |
| Clc1ccc(Cn2nc(Br)nc2Br)c(Cl)c1 | 96% (active) | 4% | 2 | 96% (active) | inactive | inactive | inactive | inactive |
| O=C(NCC1CCC1)c1cnc(Nc2cccc(Cl)c2)nc1N1CCC1 | 75% (active) | 21% | 2 | 98% (active) | inactive | inactive | inactive | inactive |
| COc1ccc(CCN(C)CCCCNC(=O)c2ccc(NC(=O)c3ccc(Cl)cc3)cc2)c(OC)c1 | 0% | 12% | 4 | 87% (active) | inactive | inactive | inactive | inactive |
| O=C(Nc1cccc(OC2CCN(Cc3ccsc3)CC2)c1)c1ccc(C(F)(F)F)cc1 | 5% | 25% | -2 | 98% (active) | inactive | inactive | inactive | inactive |
| CN1CCN(c2ccnc3cc4c(cc23)N(Cc2ccccc2)CC4)CC1 | 27% | -2% | -3 | 94% (active) | inactive | inactive | inactive | inactive |
| O=C(CC1CCCC1)Nc1ccc2c(c1)CCC2 | -2% | -1% | 2 | 93% (active) | inactive | inactive | inactive | inactive |
| CC(C)c1ccc(CN2CCCCC(NC(=O)c3cc(-c4cccc(F)c4)cs3)C2)cc1 (stereo not given) | 13% | 6% | 1 | 94% (active) | inactive | inactive | inactive | inactive |
| Cc1cc(O)c(CN(C)Cc2ccc3c(c2)OCO3)cc1C(C)C | 74% (active) | 9% | 0 | 98% (active) | inactive | inactive | inactive | inactive |
| NC(Cc1ccc(Cl)cc1)=NCCN1CCCCCC1 | 94% (active) | -8% | -2 | 93% (active) | inactive | inactive | inactive | inactive |
| CC(C)(C)c1ccc2nc(-c3ccc(C(=O)NC4CCN(Cc5ccccc5)CC4)s3)[nH]c2c1 | 42% | 24% | 0 | 91% (active) | inactive | inactive | inactive | inactive |
| O=C(Nc1ccc(-c2cccc(-c3nc4ccccc4[nH]3)c2)cc1)Nc1ccc2c(c1)OCO2 | 65% (active) | 55% (active) | 0 | 102% (active) | inactive | inactive | inactive | inactive |
| CCN(CC)CCN(Cc1ccc(-c2ccc(C(F)(F)F)cc2)cc1)C(=O)Cn1c(CCc2cc(F)cc(F)c2)nc(=O)c2ccccc21 | 80% (active) | 30% | 2 | 91% (active) | inactive | inactive | inactive | inactive |
| O=S(=O)(c1ccc(OCc2ccc(Cl)cc2)cc1)c1cc2c(cc1OCc1ccccc1)CCN(CC1CC1)CC2 | -2% | 19% | -3 | 82% (active) | inactive | inactive | inactive | inactive |

| SMILES | growth inhibition [1] | inhibition [2] | inhibition [3] [%] | growth inhibition [4] | outcome [5] | outcome [6] | outcome [7] | outcome [8] |
| --- | --- | --- | --- | --- | --- | --- | --- | --- |
| O=C(Nc1cccc(CN2CCCN(Cc3ccc(O)cc3)CC2)c1)c1cccc(C(F)(F)F)c1 | 71% (active) | 9% | 3 | 101% (active) | inactive | inactive | inactive | inactive |
| CC1CCCCN1CCCNC(=O)c1cccc(-c2cc3cc(Cl)c(Cl)cc3[nH]2)c1 (stereo not given) | 7% | 22% | -2 | 94% (active) | inactive | inactive | inactive | inactive |
| O=[N+]([O-])c1cccc(CNC2CCN(Cc3ccc(Cl)c(Cl)c3)CC2)c1 | 71% (active) | 5% | 3 | 100% (active) | inactive | inactive | inactive | inactive |
| Cc1cccc2[nH]c(-c3ccc(-c4ccc(CNCCCN5CCCC5=O)cc4)s3)nc12 | 43% | 17% | 2 | 101% (active) | inactive | inactive | inactive | inactive |
| O=C(N[C@@H](Cc1ccccc1)C(=O)NCc1cccc(C(F)(F)F)c1)c1ccc(O)c(-c2ccc(Cl)c(Cl)c2)c1 | 97% (active) | -13% | -1 | 96% (active) | inactive | inactive | inactive | inactive |
| CN1CCN(CC(=O)Nc2ccc(-c3csc(-c4nc5ccccc5[nH]4)c3)cc2)CC1 | 46% | 6% | -4 | 99% (active) | inactive | inactive | inactive | inactive |
| CCn1c(CN2CCC(C)CC2)nc2cc(NC(=O)c3cccs3)ccc21 | 95% (active) | 40% | 1 | 91% (active) | inactive | inactive | inactive | inactive |
| CCC[C@@H]([C@@H](CC(C)C)C(=O)N[C@@H](CCCCNC(=O)c1ccccn1)C(=O)Nc1nccs1)N(O)C=O | 100% (active) | -23% | -3 | 101% (active) | inactive | inactive | inactive | inactive |
| COc1ccc(CCNC(=O)c2ccc(-n3cc(NC(=O)c4cccnc4)cn3)cc2)cc1OC | 89% (active) | 17% | 3 | 90% (active) | inactive | inactive | inactive | inactive |
| O=C(/C=C/c1ccc(Cl)c(Cl)c1)NCCCCCCN1CCCN(C(=O)Nc2cccc(Cl)c2)CC1 | 2% | 26% | 0 | 94% (active) | inactive | inactive | inactive | inactive |
| CCCNCc1ccc(-c2ccc(CN(CCOC)C(=O)CCC(=O)c3ccc(OC)c(F)c3)cc2)nc1 | 47% | 13% | -7 | 100% (active) | inactive | inactive | inactive | inactive |
| CCC[C@@H]([C@@H](CC1CCCCC1)C(=O)N[C@H](C(=O)Nc1nccs1)C(C)(C)SCCNC(=O)OCC)N(O)C=O | 98% (active) | 45% | 0 | 99% (active) | inactive | inactive | inactive | inactive |
| Cc1[nH]c(C)c(-c2ccc(-c3ccc(Cl)cc3)cc2)c(=O)c1Cl | 96% (active) | -9% | -6 | 96% (active) | inactive | inactive | inactive | inactive |
| Cc1cc(Nc2ccc(OCc3ccccc3Cl)cc2)c2cc(Cl)ccc2n1 | 58% (active) | 33% | 5 | 100% (active) | inactive | inactive | inactive | inactive |
| Cc1cccc2[nH]c(-c3cccc(-c4ccc(CNCCCN5CCCC5=O)cc4)c3)nc12 | 38% | 5% | 2 | 101% (active) | inactive | inactive | inactive | inactive |
| COc1cc(NC(=O)/C=C/c2cccc3cc[nH]c23)ccc1OCCN(C(C)C)C(C)C | 51% (active) | 11% | 5 | 99% (active) | inactive | inactive | inactive | inactive |
| CC(=O)C1=NN(c2ccc(C)cc2)C(c2cccs2)N1c1ccccc1 (stereo not given) | 64% (active) | -4% | -4 | 89% (active) | inactive | inactive | inactive | inactive |
| CO/C(=C\C=C\c1cc2cc(Cl)c(Cl)cc2[nH]1)C(=O)NC1C[C@H]2CC[C@@H](C1)N2C (stereo not given in full) | 23% | 46% | -4 | 88% (active) | inactive | inactive | inactive | inactive |
| CCCc1cc(N2CCC(N(CC)CC)C2)nc(Nc2ccc(OC)cc2)n1 (stereo not given) | 4% | 9% | 4 | 90% (active) | inactive | inactive | inactive | inactive |
| O=C(/C=C/c1ccc(Cl)c(Cl)c1)NC1CCC(CN2CCC(c3nc4ccccc4n3CCCO)CC2)CC1 (stereo not given) | 28% | 28% | -5 | 99% (active) | inactive | inactive | inactive | inactive |
